Reference: PubChem BioAssay (NCATS)
Records with an inconclusive call do not appear. A number with no mark means an inactive call. Activity calls are given as the source filed them. The call rests on the fitted dose curve; in most records, active means well fitted cell-killing curve with a large enough effect; inconclusive means small, poorly fitted or top-dose-only effect; inactive means no such curve, though single readings can be large or run the other way. Positions of bridges follow the written chain, without caps; N, C: chain ends. Non-standard residues stand in square brackets, D forms with d. Residues, ends and D or L forms follow the SMILES beside them. ξ: configuration not given here. *: point of attachment. Octanoyl(6-Me) = CCC(C)CCCCC(=O)*; ξThr(3R) = C[C@@H](O)C(N)C(=O)O; dDab = NCC[C@@H](N)C(=O)O; Dab = NCC[C@H](N)C(=O)O; Nva = CCC[C@H](N)C(=O)O; Cbz = O=C(OCc1ccccc1)*

Experiment: qHTS of pediatric cancer cell lines to identify multiple opportunities for drug repurposing: Primary screen for NB1643 cells (AID 1347099); further: nearly all actives have a fitted effect of over 50% in size
Conditions: NB1643 neuroblastoma viability, CellTiter-Glo luminescence, 48 h; series mostly up to 46 µM; activity change, negative = cytotoxic: at the top concentration
Excerpt: Drug repurposing or repositioning has been offered as a strategy for drug development in oncology programs. This approach has special potential for childhood cancers and other rare or orphan diseases, where the expected return on new drug development has been a disincentive to pharmaceuticals. […] In this project we exploit the poly-pharmacology of drugs to discover new indications via phenotypic screening of a panel of 19 well-characterized cell lines derived from solid tumors seen in children and adolescents. The goal is to identify approved drugs with previously unrecognized anticancer properties that has the potential to reveal new mechanisms and biological processes involved in carcinogenesis or drug resistance. We employed a titration-based paradigm (quantitative high-throughput screening or qHTS), where all compounds were tested at multiple concentrations for their effect on cell viability. Concentration-response curves (CRCs) were derived directly from the primary screen, and both potency and efficacy values were used to identify compounds with robust bioactivity profiles. We screened the NIH Chemical Genomics Center (NCGC) Pharmaceutical Collection (NPC) and Mechanism Interrogation Plate (MIPE) small molecule collections of approved and investigational compounds against these cell lines; and measured metabolically active cells after 48 hours of compound treatment as a proxy for cell viability. […] Assay Submitter: Nathalia J. Martinez, National Center for Advancing Translational Sciences, National Institutes of Health, Rockville, MD, USA; email: natalia.martinez@nih.gov Shen, M et al. Quantitative high-throughput phenotypic screening of pediatric cancer cell lines identifies multiple opportunities for drug repurposing. Oncotarget 2017 Dec 19;9(4):4758-4772. PMID 29435139.
The cells were obtained from University of North Carolina (UNC), Pediatric Preclinical Testing Program (PPT), and Coriell Institute (CI). qHTS cell viability assay: Cells were assayed in growth media at a density of 500-1,000 cells/well. Five microliters of cells were dispensed into 1,536-well, white, solid-bottom, TC-treated plates (Greiner Bio One) using a multidrop dispenser and incubated at 37 degrees C, 5% CO2, under a humidified atmosphere for 5 hours. Twenty-three nanoliters of compounds and controls (neutral control DMSO or positive control bortezomib at final concentration of 2.3 µM) were subsequently transferred by Kalypsys pintool. For primary screens, the MIPE collection was tested at 11-point dilutions (final concentrations range from 0.78 nM to 46 µM) and the NPC collection at 8-point dilutions (final concentrations range from 0.59 nM to 46 µM). Compounds tested in follow-up screens were assayed at 11-point dilutions. Cells were incubated for 48 hours, followed by addition of 3 µL of CellTiter-Glo (Promega). After a 15 min incubation at room temperature, samples were analyzed for luminescence intensity using a ViewLux High-throughput CCD imager equipped with clear filters.
Potency means the concentration at half of the fitted maximal effect.

| SMILES | Potency | activity change, negative = cytotoxic |
| --- | --- | --- |
| COc1cc2c(cc1OC)[C@@H]1C(=O)c3ccc4c(c3O[C@@H]1CO2)C=CC(C)(C)O4 | 3.32 µM (active) | – |
| C=C1C(=CC=C2CCC[C@]3(C)[C@@H]([C@H](C)CCCC(C)(C)O)CC[C@@H]23)C[C@@H](O)C[C@@H]1O | 2.35 µM (active) | – |
| Cc1cnn(C)c1C(=O)Nc1cc(Nc2ccc3c(C=Cc4ccccn4)n[nH]c3c2)ccc1F | 14.8 µM (active) | – |
| O=C1c2cccc(O)c2C(=O)c2c(O)cc(CO)cc21 | 26.4 µM (active) | – |
| C[C@@H]1CC[C@@]2(OC1)OC1CC3C4CC=C5CC(O)CCC5(C)C4CCC3(C)C1[C@@H]2C (stereo not given in full) | – | -4.85% |
| CCN(CC)CCNC(=O)c1c(C)[nH]c(C=C2C(=O)Nc3ccc(F)cc32)c1C | 38.2 µM (active) | – |
| CC(C)OC(=O)[C@H](C)N[P@](=O)(OC[C@H]1O[C@@H](n2ccc(=O)[nH]c2=O)[C@](C)(F)[C@H]1O)Oc1ccccc1 | – | -19.3% |
| O=C(O)C=Cc1ccc(Cn2ccnc2)cc1 | – | 1.58% |
| Cc1nc(NC(=O)N2CCC[C@@H]2C(N)=O)sc1-c1ccnc(C(C)(C)C(F)(F)F)c1 | 9.35 µM (active) | – |
| CN(CC(=O)N(Cc1ccc(C2CCCCC2)cc1)c1ccc(C(=O)O)c(O)c1)S(=O)(=O)c1c(F)c(F)c(F)c(F)c1F | 20.9 µM (active) | – |
| CCc1nc(-c2cccc(C)c2)c(-c2ccnc(NC(=O)c3ccccc3)c2)s1 | 18.7 µM (active) | – |
| C[C@@]12C(=O)OC(=O)[C@@]1(C)C1CCC2O1 | 1.48 µM (active) | – |
| CC(C)(O)Cn1c(NC(=O)c2ccc(-c3cn[nH]c3)s2)nc2cc(CN3CCOCC3)ccc21 | 0.743 µM (active) | – |
| c1cncc(CN2CCC(n3ncc4c(N5CCOCC5)nc(-c5ccc6[nH]ccc6c5)nc43)CC2)c1 | 6.62 µM (active) | – |
| OCc1ccccc1O[C@@H]1O[C@H](CO)[C@H](O)[C@H](O)[C@H]1O | – | 2.66% |
| CC(C)[C@H](CO)Nc1nc(Nc2cccc(Cl)c2)c2ncn(C(C)C)c2n1 | 2.96 µM (active) | – |
| CC1(C)[C@H](O[C@H]2O[C@H](C(=O)O)[C@@H](O)[C@H](O)[C@H]2O[C@@H]2O[C@H](C(=O)O)[C@@H](O)[C@H](O)[C@H]2O)CC[C@@]2(C)[C@H]1CC[C@]1(C)[C@H]2C(=O)C=C2[C@H]3C[C@@](C)(C(=O)O)CC[C@]3(C)CC[C@]21C | – | 21.8% |
| CCNC(=O)c1cc2c(-c3cc(OCCN4CCCC4)c(Cl)cc3Cl)nc(N)nc2s1 | 2.64 µM (active) | – |
| CC(N[C@H]1CCCC[C@H]1NC(=O)c1ccc(Cl)cc1)c1cccc2ccccc12 (stereo not given in full) | 0.418 µM (active) | – |
| Cc1ccc2nc(NCCN)c3ncc(C)n3c2c1 | 5.9 µM (active) | – |

| SMILES | Potency | activity change, negative = cytotoxic |
| --- | --- | --- |
| Cc1onc(-c2ccccc2)c1C(=O)N[C@@H]1C(=O)N2[C@@H](C(=O)O)C(C)(C)S[C@@H]12 | – | 14.4% |
| CCc1ccc(C(=O)Nc2cc(CN3CCN(C)CC3)cc(C(F)(F)F)c2)cc1C#Cc1cnc2ccnn2c1 | 1.18 µM (active) | – |
| Nc1ncn([C@@H]2O[C@H](CO)[C@@H](O)[C@@H]2O)c(=O)n1 | 4.69 µM (active) | – |
| CN1CCc2c(c3ccccc3n2Cc2ccc(C(=O)NO)cc2)C1 | 16.6 µM (active) | – |
| O=C(O)C[C@H](O)C[C@H](O)C=Cc1c(C2CC2)nc2ccccc2c1-c1ccc(F)cc1 | 9.35 µM (active) | – |
| COc1ccc(CCC(=O)c2c(O)cc(O[C@@H]3O[C@H](CO)[C@@H](O)[C@H](O)[C@@H]3O[C@@H]3O[C@@H](C)[C@H](O)[C@@H](O)[C@@H]3O)cc2O)cc1O | 13.2 µM (active) | – |
| CN(C)CCN1C(=O)c2cccc3cc(N)cc(c23)C1=O | 18.7 µM (active) | – |
| Nc1nc(N)c2nc(-c3cccc(O)c3)c(-c3cccc(O)c3)nc2n1 | 5.9 µM (active) | – |
| COc1cc(OC)c(C=CS(=O)(=O)Cc2ccc(OC)c(NCC(=O)O)c2)c(OC)c1 | 0.0372 µM (active) | – |
| C[C@H](NC(=O)C(C#N)=Cc1cccc(Br)n1)c1ccccc1 | 16.6 µM (active) | – |
| CC(C)c1cc(C(C)C)c(CC(=O)NS(=O)(=O)Oc2c(C(C)C)cccc2C(C)C)c(C(C)C)c1 | 16.6 µM (active) | – |
| CCC(C)CCCCC(=O)N[C@@H](CCN)C(=O)NC(C(=O)N[C@H](CCN)C(=O)N[C@@H]1CCNC(=O)C([C@@H](C)O)NC(=O)[C@@H](CCN)NC(=O)[C@@H](CCN)NC(=O)[C@@H](CC(C)C)NC(=O)[C@H](Cc2ccccc2)NC(=O)[C@H](CCN)NC1=O)[C@@H](C)O (stereo partly drawn) ({Octanoyl(6-Me)}-[Dab][ξThr(3R)][dDab][dDab][Dab]F[dL][dDab][dDab][ξThr(3R)]; lactam 4-C) | – | 22.2% |
| FC(F)c1nc2ccccc2n1-c1nc(N2CCOCC2)nc(N2CCOCC2)n1 | 1.48 µM (active) | – |
| COc1cc(O)c2c(c1)C1OC1C[C@H](O)[C@H](O)C(=O)C=CC[C@H](C)OC2=O (stereo not given in full) | 2.96 µM (active) | – |
| O=c1c(O)c(-c2ccc(O)c(O)c2)oc2cc(O)ccc12 | 20.9 µM (active) | – |
| CCC[C@@H](C=O)NC(=O)[C@H](CC(C)C)NC(=O)[C@H](CC(C)C)NC(=O)OCc1ccccc1 (Cbz-Leu-Leu-[Nva]-aldehyde) | 0.469 µM (active) | – |
| Cc1cnc(Nc2ccc(N3CCN(C)CC3)cc2)nc1Nc1cccc(S(=O)(=O)NC(C)(C)C)c1 | 3.72 µM (active) | – |
| O=C1NC(=O)C(=Cc2ccc3nccc(-c4ccncc4)c3c2)S1 | 1.32 µM (active) | – |
| C[C@H]1COc2c(N3CCN(C)CC3)c(F)cc3c(=O)c(C(=O)O)cn1c23 | – | 6.95% |
| O=C(Nc1ccc(Oc2ccnc3[nH]ccc23)c(F)c1)c1cccn(-c2ccc(F)cc2)c1=O | – | 10.6% |
